Data published in PubChem BioAssay (EPA / NIEHS).
Results filed as inconclusive are left out. Calls of active or inactive are those of the source. Rule for the calls: active = hit-call score of the fitted dose curve at least 0.9, where 1 is the maximum; inconclusive = response in the unintended direction; inactive = score below 0.9.

Assay: ATG_XTT_Cytotoxicity: Cytotoxicity Assessment in the Attagene TRANS-FACTORIAL HepG2 Assay (AID 2283584);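 for AC50: cells exposed to compound for 24 h before reading; active means loss of viability signal versus DMSO baseline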
Method: ATG_XTT_Cytotoxicity is a cell-based, single-readout assay that uses HepG2, a human liver cell line, with measurements taken at 24 hours after chemical dosing in a 24-well plate.ATG_XTT_Cytotoxicity is one of one assay component(s) measured or calculated from the ATG_XTT_Cytotoxicity assay. It is designed to make measurements of cell number, a form of viability reporter, as detected with […] signals by XTT cytotoxicity assay technology.Data from the assay component ATG_XTT_Cytotoxicity was analyzed into 1 assay endpoint. This assay endpoint, ATG_XTT_Cytotoxicity, was analyzed in the positive analysis fitting direction relative to DMSO as the negative control and baseline of activity. Using a type of viability reporter, loss-of-signal activity can be used to understand changes in the viability. Furthermore, this assay endpoint can be referred to as a primary readout, because the performed assay has only produced 1 assay endpoint. To generalize the intended target to other relatable targets, this assay endpoint is annotated to the cell cycle intended target family, where the subfamily is cytotoxicity.
Human liver HepG2 cells are transiently transfected with multiple reporter transcription units (MRTUs) in 6-well plates using FuGene 6 reagent (Roche; 3 ml FuGene/1 mg DNA). The MRTU constructs are regulated by a cis-regulating element (promoter). […] A major difference between the CIS and TRANS system is that in CIS activities of endogenous TFs are measured, whereas the TRANS assay evaluates changes in activities of exogenous, chimeric NR-Gal4 proteins. […] At the end of 24 hour incubation, total RNA was isolated using TriZol reagent (Invitrogen). The isolated RNA is then reverse-transcribed using oligo(dT) primer and Mo-MLV reverse transcriptase (Invitrogen) with DNAse I (Ambion) treatment for 30 min. The one-tenth of the produced cDNA was amplified by PCR using Taq DNA polymerase (Invitrogen) and two reporter sequence-specific primers. The PCR products were fluorescently labeled by primer extension with 6-arboxyfluorescein (6-FAM) 5'-labeled reporter sequence-specific primer (2 min at 95 C, 20 s at 68 C and 10 min at 72 C) and these products were digested with 5U of HpaI (New England Biolabs) for 2h at 37 C. The fragments were purified using Qiaquick PCR columns (Qiagen), analyzed on an ABI 3130xL genetic analyzer (Applied Biosystems) with peak positions identified by using a set of X-rhodamine (ROX)-labeled MapMarker1000 molecular weight standards (BioVentures). The raw capillary electrophoresis data was processed using Attagraph software (Attagene).

SMILES | outcome | AC50
CCOP(=O)(NC(C)C)Oc1ccc(SC)c(C)c1 (configuration not stated) | inactive | –
COc1ccc(C(=CC(=O)N2CCOCC2)c2ccc(Cl)cc2)cc1OC | inactive | –
CCc1cccc(C)c1N(C(=O)CCl)C(C)COC (configuration not stated) | inactive | –
CCC(CC)Nc1c([N+](=O)[O-])cc(C)c(C)c1[N+](=O)[O-] | inactive | –
CCOP(=S)(OCC)Oc1ccc2c(C)c(Cl)c(=O)oc2c1 | inactive | –
CCC(=O)Nc1ccc(Cl)c(Cl)c1 | inactive | –
C#CCC1=C(C)C(OC(=O)C2C(C=C(C)C)C2(C)C)CC1=O (configuration not stated) | inactive | –
C#CC(C)(C)NC(=O)c1cc(Cl)cc(Cl)c1 | inactive | –
CN(C)[C@@H]1C(=O)C(C(N)=O)=C(O)[C@@]2(O)C(=O)C3=C(O)c4c(O)cccc4[C@@](C)(O)[C@H]3[C@H](O)[C@@H]12 | inactive | –
CCCOCC(=Nc1ccc(Cl)cc1C(F)(F)F)n1ccnc1 | inactive | –
Nc1c(Cl)cc([N+](=O)[O-])cc1Cl | inactive | –
O=[N+]([O-])c1cc(C(F)(F)F)c(Cl)c([N+](=O)[O-])c1Nc1ncc(C(F)(F)F)cc1Cl | – | 38.8 µM (active)
